Hits are enriched below; roughly 1.6% of the tested compounds scored in any of these assays.
PABP polyA inh = PABP poly(A) RNA binding inhibitors, primary screen, biochemical, fluorescence polarization, uHTS; 1% of 290,000 active; calls only at 35 µM; AID 2014, 2009; Polyadenylate-binding protein 1 (Homo sapiens), P11940;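 further: calls also rest on retests at 20 µM and on dose response follow-up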
eIF4E 4G PPI = eIF4E–eIF4G protein interaction inhibitors, primary screen, biochemical, uHTS, TR-FRET, eIF4GI fragment. Eukaryotic translation initiation factor 4E (Mus musculus) + Eukaryotic translation …. TR-FRET eIF4E-eIF4GI(517-606) binding, 2 h. 0.37% of 220,000 active. inhibition, % at 21.7 µM;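 active means inhibition above about 30%, limit read from the data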;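 further: 0% = full FRET control wells and 100% = background wells lacking eIF4GI fragment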
PERK inhibitor = block of dimerizer-induced PERK translation repression, primary screen, PERK inhibitor project, CHO PERK-DD cells, SEAP luminescence, HTS | Eukaryotic translation initiation factor 2-alpha kinase 3 (Homo sapiens), Q9NZJ5 | CHO PERK-DD fusion, SEAP luminescence translation reporter | inhibition, % at 5.6 µM | 0.17% of 220,000 active;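 active means inhibition above the mean inhibition of all tested compounds plus 3 SD, set separately per screening campaign, cut at about 2.9% in these data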;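 further: PERK kinase domain activated by AP20187 dimerizer at 100 nM; 0% = DMSO with dimerizer and 100% = rapamycin at 8.4 µM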
eIF4H inh = human eIF4H binding inhibitors, primary screen, translation initiation inhibitor project, biochemical, uHTS, fluorescence polarization. eIF4H fluorescence polarization binding assay. inhibition, % at 35 µM. 0.94% of 290,000 active. AID 2012, 2009;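 further: calls also rest on retests at 20 µM and on dose response follow-up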
PABP1 MLLE inh = inhibitors of PABP1 MLLE–PAM2 peptide binding, primary screen, biochemical, fluorescence polarization, FITC-PAM2, GST-MLLE | Polyadenylate-binding protein 1 (Homo sapiens), P11940 | inhibition, % at 20 µM | 0.36% of 360,000 active | AID 588489, 2011; in the data active means inhibition above about 35%, passing the limit was not always enough;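 further: plate controls were DMSO wells with GST-MLLE for no effect and wells lacking GST-MLLE protein for full effect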
Active calls of the source: *; i = inactive; ? = inconclusive; / = no result given; + = active, no number; ! = a repeat was not active; [ ] = remark or other dose. Unless noted, how the calls were made is not given here.

SMILES | PABP polyA inh | eIF4E 4G PPI | PERK inhibitor | eIF4H inh | PABP1 MLLE inh
COC(=O)[C@H](CC(C)C)NCc1cccc(CN[C@@H](CC(C)C)C(=O)OC)c1 | i | / | / | 0 | 5
O=C(CSc1n[nH]c(-c2ccccc2Br)n1)NCCN1C(=O)CSC1=O | i | -6 | 1 | + | -2
COc1cc2c(c(OCC(=O)NC(C)C)c1)C(=O)O[C@@H](C)CCCC(=O)CCCCC2 | i | / | / | 70 | 52*
CCN(Cc1cc2ccc(C)cc2[nH]c1=O)C(=O)c1cccnc1 | + | 12 | 0 | 84* | /
O=C(N/N=C\c1ccc(-c2ccc([N+](=O)[O-])cc2)o1)c1ccc2c(c1)OCO2 | i | 1 | 1 | 0 | -2
Fc1ccc(C2CCCN2Cc2nc(Cc3ccccc3)no2)cc1 (centres undefined) | i | 60* | 1 | -4 | 8
C/C(Cl)=C\Cn1c(O)c(N=NC(N)=S)c2cc(Br)ccc21 | i | -4 | 0 | 13 | 44*
CC(NS(=O)(=O)c1ccc(OCC(=O)NCc2ccccn2)cc1)c1ccccc1 (centres undefined) | i | / | / | 2 | 2
CCOC(=O)c1ccc(NC(=S)NC(=O)COc2ccccc2)cc1 | i | 12 | 1 | -6 | 30
CC(=O)Nc1ccc(-c2ccc3nnc(C)n3n2)cc1 | i | 1 | 1 | -9 | 15
CCCc1cc(=O)[nH]c(SCC(=O)c2ccc(S(=O)(=O)N3CCCC3)cc2)n1 | i | -3 | 1 | -9 | 29
CCN(CC)c1ccc(SS(=O)(=O)O)cc1 | i | 1 | 1 | 42 | 43*!
COc1ccc(C2c3cc(OC)c(OC)cc3CCN2S(C)(=O)=O)cc1OC (centres undefined) | ? | 42* | 1 | ? | -9
Cc1onc(-c2ccccc2)c1C(=O)N/N=C/c1ccco1 | i | 1 | 0 | 8 | -6
CCCCCCCCCC(=O)O | / | / | / | / | -2
O=C(O)CCCN1C(=O)/C(=C/C=C/c2ccco2)SC1=S | + | 32* | 0 | 98* | 6
O=C(CCc1ccccc1)NC(=S)Nc1ccc(S(=O)(=O)N2CCOCC2)cc1 | i | 1 | 1 | -5 | 44*
O=C(CNS(=O)(=O)c1c(F)cccc1F)NC1CCCc2ccccc21 (centres undefined) | / | / | / | / | 6
C=CCNc1ncnc2c1ncn2C1OC(CO)C(O)C1O (centres undefined) | i | -4 | 3.0* | 0 | 3
CN(C)C(=O)c1ccc(Cc2cn(C)c3ccccc23)nc1 | / | / | / | / | 17
S=C(Nc1ccc(Cl)cc1)c1sc(N2CCCCC2)nc1N1CCOCC1 | + | -42 | 0 | 79* | 28
C=CCn1c(SCC(=O)NCCO)nc2sc(C)c(C)c2c1=O | i | -1 | 0 | -5 | -18
COc1ccc(NC(=O)COC(=O)CCNS(=O)(=O)c2ccccc2)cc1OC | + | 0 | 0 | + | -19
Cc1c(OC(=O)c2ccc([N+](=O)[O-])cc2)c2c(c[n+]1C)COC(C)(C)OC2 | i | 41*[fluorescence artefact?] | 1 | 16 | -26
Cc1ccc(Cl)cc1NC(=S)Nn1cnnc1 | i | / | / | -7 | 16
SMILES | PABP polyA inh | eIF4E 4G PPI | PERK inhibitor | eIF4H inh | PABP1 MLLE inh
CCCCC1(C(=O)OCC)CC(CN2CCOCC2)OC1=O (centres undefined) | + | -6 | / | + | -7
O=[N+]([O-])c1cccc(-c2ccc(/C=N/n3c(-c4ccccc4)n[nH]c3=S)o2)c1 | i | 75*[fluorescence artefact?] | 1 | -1 | -78
O=C(COc1ccccc1Cl)c1ccc[nH]1 | i | 33* | 1 | ? | 8
O=C(N/N=C/C=C/c1ccccc1)c1cccnc1 | i | 4 | 0 | 2 | -2
S=c1[nH]nc(-c2n[nH]c3c2CCC3)n1/N=C/C=C/c1ccco1 | + | 1 | 2 | 90* | -6
O=C(NN1CCOCC1)c1cc(-c2ccc(Br)cc2)nc2ccccc12 | i | 58* | 0 | 3 | 3
Cc1cccc(/C(N)=N/OC(=O)c2ccc3c(c2)OCO3)c1 | + | 7 | 1 | 2.0* | 5
O=C(COc1ccc(C(=O)NCC2CCCO2)cc1)Nc1cccc(C(F)(F)F)c1 (centres undefined) | / | / | / | / | 3
Cc1ccc(-n2nc(-c3cccnc3)cc2C(=O)N2CCOCC2)c(C)c1 | i | 5 | -2 | -2 | -8
O=C(NCc1cccs1)c1csc([C@@H]2O[C@H](CO)[C@H](O)[C@H](O)[C@H]2O)n1 | / | / | / | / | 3
CC1CN(C2=Nc3cccc4cccc2c34)CC(C)O1 (centres undefined) | + | 4 | -1 | 66 | 29
Nc1nc(-c2ccc(-n3nncc3-c3ccco3)cc2)cs1 | i | 2 | 1 | 2 | /
COc1cccc(NC(=O)COc2nc3ccccc3nc2C)c1 | i | 3 | 1 | -2 | -21
CC1CCN(C(=O)CSc2nc(C3CC3)nc3ccccc23)CC1 | i | / | / | -10 | 16
COc1ccc(-c2nnc(NC(=O)Cc3ccccc3)s2)c(OC)c1 | i | -1 | -1 | 2 | 4
Cc1ccc(S(=O)(=O)Nc2cc(Cl)c(O)c3ncccc23)cc1 | i | / | / | 18 | 41*
O=[N+]([O-])c1cc2c(cc1C=Nc1ccccc1)OCO2 | i | 2 | 1 | 33 | -78
CCn1c(C)[n+](CCOC(C)=O)c2cc(Cl)c(Cl)cc21 | + | 3 | 0 | 0 | -128
CCNC(=S)N/N=C(\C)c1cccc([N+](=O)[O-])c1 | i | 0 | 0 | -8 | 15
CCCNC(=O)c1ccc2c(=O)c(O)c(-c3ccc(F)cc3)[nH]c2c1 | i | 98* | / | 25 | 8
C[C@H](CO)N1C[C@H](C)[C@@H](CN(C)S(=O)(=O)c2ccc(F)cc2)Oc2c(NS(=O)(=O)c3ccc(F)cc3)cccc2C1=O | / | / | / | / | 2
C/C(=C/c1ccccc1)C(=O)N1CCN(c2ccc(F)cc2)CC1 | i | / | / | -6 | -6
O=C(NNc1nc2ccccc2s1)C1CC1 | i | -5 | 3.6* | -10 | -8
Cc1ccc(C(=O)O)cc1-c1ccc(C=C2C(=O)c3ccccc3C2=O)o1 | i | 7 | 1 | 28 | -159
CCCNC(=O)C1(C)CCCN(C(=O)c2ccccc2F)C1 (centres undefined) | / | / | / | / | 14
COc1ccc(C2=CSC3=NCCN23)cc1Cl | i | / | / | -7 | -49
